Experimental findings from PubChem BioAssay AID651742 (Broad Institute, 2012) are described below.

Molecules are shown by their SMILES. Among all 5,600 compounds or so, about 780 (14%) were called active. Another 3% or so got no clear call; they are omitted.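 How the source made its calls: active means mean signal decrease across replicates above about 35% based on untreated-well scatter, with enough replicates individually passing (limit read from the data); inconclusive means no rule stated though some were filed; inactive means the rest.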 Only a sample is shown.

The nature of the test: cytotoxicity in mouse NIH/3T3 fibroblasts, confirmation, cytotoxicity control for T. cruzi proliferation inhibitor project, cell-based, cherry-pick, single point (AID 651742).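 Further: 0% = median of neutral control wells and 100% = median of positive control wells.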 Particulars: NIH/3T3 viability, CellTiter-Glo ATP luminescence, 90 h; at 8.35 µM; hits give high values.
As to `CNC[C@H]1OCCCC[C@H](C)Oc2ccc(NC(=O)Nc3c(C)noc3C)cc2C(=O)N([C@H](C)CO)C[C@H]1C`, the cytotoxicity (signal decrease) is 6.78% (inactive).
On to `C[C@@H]1CN([C@H](C)CO)S(=O)(=O)c2ccc(C3=CCCC3)cc2O[C@H]1CN(C)Cc1ccccc1F`, for which the cytotoxicity (signal decrease) is 32% (inactive).
As for `C[C@H](CO)N1C[C@H](C)[C@H](CN(C)S(=O)(=O)c2ccccc2)Oc2ncc(-c3cccc(C(F)(F)F)c3)cc2C1=O`, the cytotoxicity (signal decrease) is 33.1% (inactive).
For `C[C@@H]1CN([C@@H](C)CO)C(=O)c2cc(NC(=O)Nc3cccc4ccccc34)ccc2O[C@H]1CN(C)Cc1ccc(Cl)c(Cl)c1`, the cytotoxicity (signal decrease) was 35.5% (active).
`CCCC#Cc1ccc2c(c1)O[C@H](CN(C)C(=O)CC)[C@@H](C)CN([C@H](C)CO)S2(=O)=O`: the cytotoxicity (signal decrease) was 17.5% (inactive).
As to `C[C@H]1CCCCO[C@@H](CN(C)S(=O)(=O)c2cccs2)[C@@H](C)CN([C@@H](C)CO)C(=O)c2cc(NS(=O)(=O)c3ccc(Cl)cc3)ccc2O1`, the cytotoxicity (signal decrease) is 5.91% (inactive).
For `C[C@@H]1CN([C@@H](C)CO)S(=O)(=O)c2ccc(C#Cc3ccccc3)cc2O[C@@H]1CN(C)C(=O)Nc1ccccc1`, the cytotoxicity (signal decrease) was 11.7% (inactive).
In the case of `C[C@@H]1CN([C@H](C)CO)C(=O)c2cccc(NC(=O)NC3CCCCC3)c2O[C@H]1CN(C)Cc1ccc(C(F)(F)F)cc1`, the cytotoxicity (signal decrease) is -8.62% (inactive).
For the compound `C/C=C/c1ccc([C@H]2[C@@H](CNC(C)C)N(c3nc(CC)cs3)[C@H]2CO)cc1`, the cytotoxicity (signal decrease) was 7.64% (inactive).
As for `C/C=C/c1ccc([C@H]2[C@H]3CN(S(=O)(=O)c4ccccc4)CCCCN3[C@H]2CO)cc1`, the cytotoxicity (signal decrease) is 20.3% (inactive).
With `C[C@H](CO)N1C[C@H](C)[C@H](CN(C)C(=O)Nc2ccc(C(F)(F)F)cc2)OCCCC[C@H](C)Oc2ccc(NC(=O)C3CCCCC3)cc2C1=O`, the cytotoxicity (signal decrease) is -27% (inactive).
The same measure for `COCC#Cc1ccc([C@@H]2[C@H](CO)N3CCCCN(C(=O)CN(C)C)C[C@@H]23)cc1`: -18.1% (inactive); for `Cc1ccc(S(=O)(=O)N2C[C@@H](O)COC[C@@H]3O[C@H](CC(=O)NCc4ccc(Cl)c(Cl)c4)CC[C@H]32)cc1`: 3.54% (inactive).
As for `C[C@@H]1CCCCO[C@H](CN(C)Cc2ccc(Cl)c(Cl)c2)[C@H](C)CN([C@@H](C)CO)C(=O)c2cc(NC(=O)C3CCCCC3)ccc2O1`, the cytotoxicity (signal decrease) was 12.1% (inactive).
With `CCC(=O)N1CC[C@@H]2[C@@H](CO)N(C)c3ccc(-c4cccc(OC)c4)cc3[C@@H]21` the figure was -4.46% (inactive); with `C[C@@H]1CN([C@@H](C)CO)C(=O)CCCn2cc(nn2)CO[C@@H]1CN(C)S(=O)(=O)c1ccccc1F`, -3.89% (inactive); with `C[C@H]1CN([C@@H](C)CO)S(=O)(=O)c2ccc(C#Cc3cccc(F)c3)cc2O[C@@H]1CN(C)S(=O)(=O)c1cn(C)cn1`, 44.8% (active).
In the case of `CC(C)CC#Cc1ccc2c(c1)O[C@H](CN(C)Cc1ccccc1F)[C@@H](C)CN([C@@H](C)CO)S2(=O)=O`, the cytotoxicity (signal decrease) is -3.93% (inactive).
With `COc1ccc(CN(C)C[C@H]2OCCCC[C@H](C)Oc3ccc(NC(=O)Nc4ccc5c(c4)OCO5)cc3C(=O)N([C@H](C)CO)C[C@@H]2C)cc1`, the cytotoxicity (signal decrease) is 45.5% (active).
As for `C[C@@H]1CN([C@@H](C)CO)S(=O)(=O)c2ccc(C#Cc3ccc(F)cc3)cc2O[C@H]1CN(C)S(C)(=O)=O`, the cytotoxicity (signal decrease) was 25.6% (inactive).
The same measure for `O=S(=O)(Cc1ccccc1)N1CCCCN2[C@@H](CO)[C@H](c3ccc(-c4cccnc4)cc3)[C@@H]2C1`: 5.7% (inactive); for `C[C@H](CO)N1C[C@H](C)[C@H](CN(C)Cc2ccc(C(F)(F)F)cc2)OCCCC[C@H](C)Oc2ccc(NS(=O)(=O)c3ccc(Cl)cc3)cc2C1=O`: 98.8% (active).
Regarding `COCC(=O)N1CC[C@@H]2[C@@H](CO)Nc3ccc(-c4cccc(C#N)c4)cc3[C@@H]21`, the cytotoxicity (signal decrease) is 2.33% (inactive).
In the case of `OC[C@@H]1[C@H](c2ccc(C#Cc3ccccc3)cc2)[C@@H]2CN(Cc3cncnc3)CCCCN12`, the cytotoxicity (signal decrease) is 41.5% (active).
Turning to `C[C@@H]1CCCCO[C@H](CN(C)S(=O)(=O)c2ccc(Cl)cc2)[C@H](C)CN([C@@H](C)CO)C(=O)c2cc(NS(=O)(=O)c3cccs3)ccc2O1`, the cytotoxicity (signal decrease) is -18.8% (inactive).
As to `CCCC#Cc1ccc([C@H]2[C@H](CO)N3CCCCN(C(=O)c4ccc5c(c4)OCO5)C[C@@H]23)cc1`, the cytotoxicity (signal decrease) was 35.2% (active).
Turning to `O=C(c1ccccn1)N1CC[C@@H]2[C@H]1c1cc(-c3ccccc3)ccc1N[C@@H]2CO`, the cytotoxicity (signal decrease) was 3.39% (inactive).
On to `C[C@@H]1CN([C@H](C)CO)C(=O)c2cc(C#Cc3ccccn3)cnc2O[C@H]1CN(C)Cc1ccccc1`, for which the cytotoxicity (signal decrease) was -3.21% (inactive).
The same measure for `COc1ccccc1-c1ccc2c(c1)O[C@@H](CN(C)C)[C@H](C)CN([C@H](C)CO)S2(=O)=O`: -9.91% (inactive); for `C[C@@H]1CN([C@H](C)CO)C(=O)c2cc(NS(=O)(=O)c3ccc(Cl)cc3)ccc2O[C@@H](C)CCCCO[C@H]1CN(C)Cc1ccccc1`: 1.2% (inactive).
In the case of `C[C@@H]1CN([C@@H](C)CO)S(=O)(=O)c2ccc(C#CCC3CCCC3)cc2O[C@H]1CN(C)C(=O)CC1CC1`, the cytotoxicity (signal decrease) is 15% (inactive).
In the case of `C[C@@H]1CCCCO[C@H](CN(C)C(=O)Nc2cccc3ccccc23)[C@H](C)CN([C@H](C)CO)C(=O)c2cc(NS(=O)(=O)c3cccs3)ccc2O1`, the cytotoxicity (signal decrease) is 2.6% (inactive).
On to `C[C@@H]1CCCCO[C@H](CN(C)C(=O)NC2CCCCC2)[C@H](C)CN([C@H](C)CO)C(=O)c2cc(NC(=O)Nc3ccc(F)cc3)ccc2O1`, for which the cytotoxicity (signal decrease) is -12.7% (inactive).
With `COCC(=O)N1[C@H](CO)[C@@H](c2ccc(C#Cc3ccccc3F)cc2)[C@@H]1C#N` the figure was -6.81% (inactive); with `O=C(Nc1ccccc1F)N1CCCCN2[C@H](CO)[C@@H](c3ccc(-c4cccnc4)cc3)[C@H]2C1`, 5.63% (inactive); with `CN1C(=O)c2cc(NC(=O)c3cnccn3)ccc2OC[C@@H]2O[C@H](CC(=O)N[C@@H]3CCN(Cc4ccccc4)C3)CC[C@@H]21`, -18.7% (inactive).
Turning to `C[C@H]1CN([C@@H](C)CO)C(=O)Cc2cc(NC(=O)Cc3cn(C)c4ccccc34)ccc2O[C@@H]1CN(C)Cc1ccc(C(F)(F)F)cc1`, the cytotoxicity (signal decrease) is 7.48% (inactive).
Regarding `C[C@@H]1CCCCO[C@@H](CN(C)CC2CC2)[C@H](C)CN([C@H](C)CO)C(=O)c2cc(NC(=O)C3CCCCC3)ccc2O1`, the cytotoxicity (signal decrease) was -17.8% (inactive).
Turning to `CC(C)NC(=O)Nc1ccc2c(c1)C(=O)N([C@H](C)CO)C[C@H](C)[C@H](CN(C)C(=O)Nc1ccc(C(F)(F)F)cc1)OCCCC[C@@H](C)O2`, the cytotoxicity (signal decrease) is -9.66% (inactive).
